Screening data: PubChem BioAssay, National Center for Advancing Translational Sciences (NCATS)
This is a sample that favours compounds with a hit; in the whole collection about 2.8% have one here.
Pol kappa inh – inhibitors of human DNA polymerase kappa. Q9UBT6. Potency, µM (titrated, usually from 107 µM), actives largely listed as inhibitors. purified Pol kappa, fluorescent DNA synthesis assay, 10 min. 400,000 tested, 0.53% active
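First, compounds were pin-transferred onto 10 nM Pol kappa. After 15 min at room temperature, substrate was added to 50 nM final. Fluorescence was then measured kinetically at 0 and 10 min.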
PI5P4Ka inh – blocks human PI5P4K alpha kinase activity. PI5P4Kalpha enzyme, ADP-Glo luminescence, 60 min; stronger effect = lower value. AID 652105. max response, %. 330,000 tested, 1.2% active; active = max response of -50% or lower; inconclusive = between -30% and -50%; inactive = -30% or higher; also: value at the top dose of about 77 µM
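Enzyme plus substrate dispensed, test compounds pinned in, then ATP (5 microM final) added. After 60 min at RT, ADP-Glo reagent 1 for 45 min and reagent 2 for 30 min preceded luminescence imaging.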
POLB inh – DNA polymerase beta (human) inhibition; P06746; Pol beta primer extension/strand displacement, fluorescence kinetic; Potency, µM (highest dose often 114 µM), usual class: inhibitors; 340,000 tested, 1.3% active; AID 485314
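10 nM enzyme + cpd, 15 min RT; start with substrate 50 nM final; read 0 min and after 10 min RT. Corrected, normalized data; 4-parameter Hill curve fit.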
Pol iota inh – inhibitors of human DNA polymerase iota. Q9UNA4. Pol iota fluorescent replication assay, 10 min. Potency, µM (series often up to 115 µM), most hits filed as inhibitors. 390,000 tested, 1% active. AID 588590
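Pol iota at 10 nM preincubated 15 min with compounds at room temperature; reaction started with fluorescent substrate, 50 nM final. Fluorescence read kinetically at 0 and 10 min; buffer-only wells as negative control.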
Pol eta inh-1 – inhibitors of human DNA polymerase eta; 390,000 tested, 1.2% active; recombinant Pol eta, fluorescent DNA replication assay; Potency, µM (series often up to 114 µM), most hits filed as inhibitors
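Pol eta at 10 nM preincubated with compounds 15 min at room temperature; reaction started with fluorescent substrate (50 nM final) and read kinetically at 0 and 10 min.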
WRN helicase inh-1 – blocks human WRN helicase | Q14191 | WRN helicase unwinding, fluorescent forked duplex, kinetic | Potency, µM (doses to about 114 µM), hits mostly inhibitors | 360,000 tested, 0.46% active | AID 651768; also: nearly all actives have a fitted effect of over 55% in size
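Screening of the MLSMR collection measured strand separation of a quenched forked DNA duplex (100 nM) by 20 nM WRN with 2 mM ATP, all final. Compounds were preincubated with enzyme 15 min at room temperature.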
TbPGK inh – TbPGK inhibition, hit validation | TbPGK coupled GAPDH assay, Kinase-Glo luminescence | Potency, µM (top dose mostly 57.5 µM), usual class: inhibitors | 500 tested, 79% active | shares compounds with Pol kappa inh | AID 686980; also: nearly all actives have a fitted effect of over 65% in size
POLI cherry-pick – Confirm cherry-picked inhibitors of human polymerase iota | shares compounds with Pol kappa inh | Pol iota primer extension, TAMRA/BHQ fluorescence | Potency, µM, most hits filed as inhibitors | 1,500 tested, 77% active
Pol eta inh-2 – confirmation of human DNA polymerase eta inhibitors | shares compounds with Pol eta inh-1 | Pol eta primer extension, TAMRA/BHQ fluorescence, 10 min | Potency, µM, hits mostly inhibitors | 2,600 tested, 64% active
WRN helicase inh-2 – WRN helicase inhibition, cherry-pick retest; shares compounds with WRN helicase inh-1; WRN helicase DNA unwinding, fluorescence kinetic; Potency, µM (highest dose often 57.1 µM), usual class: inhibitors; 610 tested, 63% active; also: nearly all actives have a fitted effect of over 65% in size
TO DNA binding – counter-screen for WRN helicase inhibitors: DNA binding | shares compounds with WRN helicase inh-1 | thiazole orange DNA binding displacement, fluorescence | Potency, µM (series often up to 57.1 µM), usual class: inhibitors | 610 tested, 10% active;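 also: drop in dye fluorescence marks compound binding to DNA; nearly all actives have a fitted effect of over 60% in size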
BLM counter – counter-screen for WRN helicase inhibitors: human BLM helicase inhibition; shares compounds with WRN helicase inh-1; Recombinant BLM helicase DNA unwinding, red fluorescence; Potency, µM (doses to about 57.1 µM), most hits filed as inhibitors; 610 tested, 60% active; also: nearly all actives have a fitted effect of over 60% in size
Numbers stand for hits; . = inactive; ? = inconclusive; / = not tested or not shown. Unless noted, calls follow the shape of the dose curve; as a rule, active = well fitted curve in the direction sought with a large enough effect; inconclusive = small, poorly fitted or top-dose-only effect, or another doubt; inactive = no such curve, though single readings can be large; an effect the other way counts as inactive or inconclusive.

SMILES	Pol kappa inh	PI5P4Ka inh	POLB inh	Pol iota inh	Pol eta inh-1	WRN helicase inh-1	TbPGK inh	POLI cherry-pick	Pol eta inh-2	WRN helicase inh-2	TO DNA binding	BLM counter
O=[N+]([O-])c1ccc2c(c1)C=C/C2=C\c1ccc(C=S)cc1	.	/	/	.	/	/	/	/	/	/	/	/
COc1ccc(NC(=O)C2(C)CCN2C)cc1OC (stereo unspecified)	/	.	/	/	/	.	/	/	/	/	/	/
COc1ccc2nc3cc(Cl)ccc3c(Nc3ccc(O)c(CN4CCN(C)CC4)c3)c2c1	79µM	?	/	?	?	18µM	/	?	/	6.1µM	11µM	22µM
CC(C(=O)O)N1C(=O)/C(=C/C=C/c2ccco2)SC1=S (stereo unspecified)	1.3µM	-101	1.3µM	0.79µM	0.79µM	2.4µM	2.9µM	1.9	1.3	0.54µM	.	0.96µM
C#CCOCCOCCOCCNc1nc(N2CCN(C(=O)CCCCCCCCCCNC(=O)[C@@H](CCSC)n3cc(CCO)nn3)CC2)nc(N2CCN(C(=O)CCCCCCCCCCNC(=O)[C@H](CCSC)n3cc(CCO)nn3)CC2)n1	.	.	/	.	.	.	/	/	/	/	/	/
CC1=C(c2ccc(C(C)C)cc2)S(=O)(=O)N=C1N1CCC(C(=O)Nc2ccc(C)cc2)CC1	.	/	?	.	/	/	/	/	/	/	/	/
CCCCCCCCCCCCCCCC[n+]1ccc(C)c2ccccc21	.	/	/	.	/	/	/	/	/	/	/	/
Nc1nonc1-c1nc2ccccc2n1CC(=O)N/N=C/c1ccc(-c2cccc(C(=O)O)c2)o1	?	-60	20µM	18µM	18µM	40µM	/	75	24	24µM	?	24µM
O=C(O)COc1ccc(/C=N/NC(=O)c2ccc(-c3csc(Nc4ccc(Cl)cc4)n3)cc2)cc1	7.9µM	-69	?	2.8µM	2.5µM	13µM	/	3	11	4.3µM	5.4µM	0.86µM
O=c1c(-c2ccc([N+](=O)[O-])cc2)coc2c(O)c(O)ccc12	7.1µM	.	?	8.9µM	3.2µM	22µM	2.6µM	/	8.5	4.8µM	.	4.3µM
CC1=NOC(=O)/C1=C\c1ccc(-c2ccc(Cl)cc2Cl)o1	.	?	39.8µM	25.1µM	14.1µM	?	/	?	?	24.1µM	?	21.5µM
CSc1ccc(/C=N/Nc2cccc(C(=O)O)c2)cc1	7.94µM	-98.6	2µM	2.24µM	1.12µM	11.2µM	/	2.67	2.13	4.82µM	?	3.04µM
CC(=O)NS(=O)(=O)c1ccc(NC(=O)CC23CC4CC(CC(Br)(C4)C2)C3)cc1	.	.	.	.	.	.	/	/	/	/	/	/
Oc1ccc(-c2cn3c(n2)SCC3)cc1O	7.1µM	.	1.3µM	2.5µM	2.8µM	4.7µM	/	9.5	3.4	?	.	17µM
CN(CC(=O)Nc1ccc(Br)cc1)S(=O)(=O)c1cccc2nsnc12	.	/	.	.	.	/	/	/	/	/	/	/
COc1cccc2c(SCC(=O)N/N=C/c3ccc(O)c(O)c3)cc(C)nc12	13µM	.	2µM	11µM	7.9µM	20µM	/	30	19	4.8µM	?	4.8µM
